The values below come from PubChem BioAssay (Tox21).

Unmarked numbers belong to inactive results. Results filed as inconclusive are left out. Active and inactive are the calls of the source. Unless noted, the call rests on the fitted dose curve; in most records, active means well fitted curve in the direction sought with a large enough effect in the repeat runs; inconclusive means weak or mixed curves; inactive means no such curve, though single readings can be large; an effect the other way counts as inactive or inconclusive.

Test [1] deals with Thyrotropin-releasing hormone receptor (Homo sapiens) (UniProt P34981). As to the kind of experiment: qHTS assay to identify small molecule agonists of the thyrotropin-releasing hormone receptor (TRHR) signaling pathway (AID 1346891; calls by dose curve;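 further: HEK293 cells expressing TRHR with calcium dye readout; series mostly up to about 58 µM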). Summed up:
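In 1536-format, 1500 TRHR-Hek293 cells per well grew 18 h, took up calcium dye for 2 h at 37 °C, received compound, and were read kinetically; 15-point titrations, triplicates.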
(In general: Quantitative high-throughput screening tests each substance at several concentrations.)

The nature of test [2]: Human pregnane X receptor (PXR) small molecule agonists, qHTS cell viability counter screen (AID 1346977). Further: nearly all actives have a fitted effect of over 50% in size. Summed up:
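Readout is CellTiter-Fluor fluorescence from PXR-Luc HepG2 cells. Plated cells rested 5hr, then were treated with compounds for 24hr at 37C and 5% CO2, with reagent present during the last hour.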

The nature of test [3]: Caspase-3/7 induction in HepG2 cells by small molecules, qHTS assay (AID 1346978). Further: nearly all actives have a fitted effect of over 15% in size. The method, boiled down:
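Caspase-3/7 induction was measured by Caspase-Glo 3/7 luminescence (30 min, room temperature) after a 17 hr compound exposure of wild-type HepG2 cells seeded at 2,000 per well and pre-incubated 5 hr.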

The nature of test [4]: Caspase-3/7 induction in CHO-K1 cells by small molecules, qHTS assay (AID 1346980). Further: nearly all actives have a fitted effect of over 15% in size. Summed up:
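Luminescent Caspase-Glo 3/7 read (30min, room temperature) quantified apoptosis induction. Cells were wild-type CHO-K1, treated with compound for 17hr at 37 C and 5% CO2.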

Test [5] can be described thus: Caspase-3/7 induction in HepG2 cells by small molecules, qHTS cell viability counter screen (AID 1346981). Further: series mostly up to about 92 µM; nearly all actives have a fitted effect of over 30% in size. The method, boiled down:
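In this quantitative HTS counter screen, compounds delivered in DMSO were left on unmodified HepG2 cells for 16 hr at 37 C. Viability was then determined fluorometrically with CellTiter-Fluor, in parallel with caspase-3/7 induction in the same wells.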

Test [6] concerns the target Nuclear receptor subfamily 1 group I member 2 (Homo sapiens) (UniProt O75469). The test is described as follows: Human pregnane X receptor (PXR) small molecule agonists, qHTS assay (AID 1346982). Further: nearly all actives have a fitted effect of over 35% in size. Further: potency means the concentration at half of the fitted maximal effect. The method, boiled down: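 Reporter HepG2 cells expressing PXR-Luc are cultured in charcoal-stripped FBS (5%), treated with compounds for 24 hr at 37 C, and assayed by ONE-Glo luminescence after 30 min at room temperature.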

Test [7] addresses Acetylcholinesterase (Homo sapiens) (UniProt P22303). As to the kind of experiment: Acetylcholinesterase (AChE) small molecule antagonists: colormetric cell-based qHTS assay (AID 1347395; calls by dose curve; further: nearly all actives have a fitted effect of over 30% in size). Summed up: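 Neuroblastoma line SH-SY5Y supplied the enzyme; cells were preincubated with compound for 30 min at 37 C and 5% CO2. Acetylthiocholine with DTNB was then added for 90 min at 37 C, and thiocholine was measured by colour.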

Test [8] has the same target. The test is described as follows: Acetylcholinesterase (AChE) small molecule antagonists: enzyme-based qHTS assay (AID 1347397; calls by dose curve; further: nearly all actives have a fitted effect of over 55% in size). To be noted: Potency: AChE enzyme activity inhibition. Summed up: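 Colorimetric DTNB readout of acetylthiocholine hydrolysis, 10 min at room temperature, after 30 min room-temperature exposure of 50 mU/mL recombinant human enzyme to compound; DMSO vehicle control.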

The target is the same in test [9]. As to the kind of experiment: Acetylcholinesterase (AChE) small molecule antagonists: fluorescence cell-based qHTS assay (AID 1347398; calls by dose curve; further: nearly all actives have a fitted effect of over 50% in size). The note with it: Potency: AChE activity. Summed up: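 Cellular AChE activity read as thiocholine from acetylthiocholine hydrolysis, detected by Thiolite Green fluorescence at 490/520 nm after 40 min at room temperature. Compounds were pre-incubated 30 min at 37 C on adherent SH-SY5Y cells.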

For test [10] the target is unchanged. As to the kind of experiment: Acetylcholinesterase (AChE) small molecule antagonists: enzyme-based qHTS assay with human liver microsomes (AID 1347399; calls by dose curve; further: nearly all actives have a fitted effect of over 60% in size). The note with it: Potency: qHTS inhibition. The method, boiled down: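 Recombinant human AChE (50 mU/mL in the enzyme mix) and human liver microsomes (0.25 mg/mL final) were preincubated with compound and NADPH (0.25 mg/mL final) for 30 min at 37 C. Acetylthiocholine/DTNB was then added; thiocholine was read colorimetrically after 10 min at room temperature.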

The target in test [11] is Cytochrome P450 2D6 (Homo sapiens) (UniProt P10635). The test is described as follows: Cytochrome P450 Family 2 Subfamily D Member 6 (CYP2D6) small molecule antagonists: luciferase reporter qHTS assay (AID 1671196). Further: nearly all actives have a fitted effect of over 50% in size. Further: potency means the concentration at half of the fitted maximal effect. Summed up: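 Test chemicals meet CYP2D6 plus proluciferin substrate (10 min, RT); NADPH regenerating solution then drives turnover for 1 h. Detection reagent halts the reaction; luminescence measured after 20 min.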
A general note: A reporter such as luciferase makes a cellular process visible.

The target in test [12] is Cytochrome P450 2C19 (Homo sapiens) (UniProt P33261). As to the kind of experiment: Cytochrome P450 Family 2 Subfamily C Member 19 (CYP2C19) small molecule antagonists: luciferase reporter qHTS assay (AID 1671197). Further: nearly all actives have a fitted effect of over 65% in size. Further: potency means the concentration at half of the fitted maximal effect. Summed up:
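P450-Glo CYP2C19 screening system; proluciferin substrate; DMSO compound stocks; 10 min RT preincubation; NADPH regeneration, 1 h at 37C; luciferin detection reagent, 20 min RT; luminescence as RLU.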

The target of test [13] is Cytochrome P450 2C9 (Homo sapiens) (UniProt P11712). As to the kind of experiment: Cytochrome P450 Family 2 Subfamily C Member 9 (CYP2C9) small molecule antagonists: luciferase reporter qHTS assay (AID 1671198). Further: nearly all actives have a fitted effect of over 50% in size. Further: potency means the concentration at half of the fitted maximal effect. The method, boiled down:
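Enzyme-substrate mix preincubated with compound 10 min at room temperature; reaction started with NADPH regeneration solution, 1 h 37C. Luminescent luciferin product read after 20 min detection reagent.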

Test [14] deals with Voltage-gated inwardly rectifying potassium channel KCNH2 (Homo sapiens) (UniProt Q12809). The test is described as follows: Human Ether-a-go-go-Related Gene (hERG) channel small molecule antagonists: fluorescence cell-based qHTS assay (AID 1671200). The method, boiled down: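 Measured: Tl+ flux via fluorescence (480/540 nm) in hERG-expressing U2OS cells after 1 h dye loading at room temperature.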
A general note: The hERG channel carries a current that helps repolarise heart muscle cells.

The target of test [15] is Cytochrome P450 3A4 (Homo sapiens) (UniProt P08684). As to the kind of experiment: Cytochrome P450 Family 3 Subfamily A Member 4 (CYP3A4) small molecule antagonists: luciferase reporter qHTS assay (AID 1671201). The method, boiled down:
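Setup: enzyme-substrate mix, compound pin transfer, 10 min RT. Reaction: NADPH regeneration solution, 1 h RT. Readout: detection reagent stops turnover, luminescence measured after 20 min, expressed in relative luminescence units.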

The nature of test [16]: Caspase-3/7 induction in CHO-K1 cells by small molecules, qHTS cell viability counter screen (AID 1346979). Further: nearly all actives have a fitted effect of over 35% in size. Summed up: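 To flag cytotoxic compounds, treated CHO-K1 wild-type cells were given CellTiter-Fluor at 16hr and read fluorescently after 1hr at 37C; the caspase-3/7 luminescence was measured in these same wells.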
For test [17], the target named is Cytochrome P450 1A2 (Homo sapiens) (UniProt P05177). As to the kind of experiment: Cytochrome P450 Family 1 Subfamily A Member 2 (CYP1A2) small molecule antagonists: luciferase reporter qHTS assay (AID 1671199). The method, boiled down:
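Steps: enzyme-substrate mix dispensed; test compounds and furafylline control pinned in; 10 min room temperature; NADPH regeneration solution added, 1 h; reaction stopped with luciferin detection reagent; luminescence read after 20 min.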

Cytochrome P450 2C19 (Homo sapiens), sequence (P33261 whole entry, looked up): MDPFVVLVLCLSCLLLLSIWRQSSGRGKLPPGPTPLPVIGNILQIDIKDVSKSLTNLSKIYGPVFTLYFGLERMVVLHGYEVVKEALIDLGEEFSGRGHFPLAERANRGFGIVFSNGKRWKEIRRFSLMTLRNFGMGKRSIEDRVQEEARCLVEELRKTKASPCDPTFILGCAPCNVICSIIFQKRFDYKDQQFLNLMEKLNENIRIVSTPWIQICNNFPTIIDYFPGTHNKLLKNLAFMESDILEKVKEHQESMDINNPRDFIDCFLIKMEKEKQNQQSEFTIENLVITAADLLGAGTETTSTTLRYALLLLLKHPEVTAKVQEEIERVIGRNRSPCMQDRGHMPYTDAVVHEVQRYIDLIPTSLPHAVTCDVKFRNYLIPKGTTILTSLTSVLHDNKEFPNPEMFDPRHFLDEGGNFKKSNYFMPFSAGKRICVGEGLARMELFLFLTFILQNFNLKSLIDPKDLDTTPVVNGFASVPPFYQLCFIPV
Cytochrome P450 2C9 (Homo sapiens), sequence (P11712 whole entry, looked up): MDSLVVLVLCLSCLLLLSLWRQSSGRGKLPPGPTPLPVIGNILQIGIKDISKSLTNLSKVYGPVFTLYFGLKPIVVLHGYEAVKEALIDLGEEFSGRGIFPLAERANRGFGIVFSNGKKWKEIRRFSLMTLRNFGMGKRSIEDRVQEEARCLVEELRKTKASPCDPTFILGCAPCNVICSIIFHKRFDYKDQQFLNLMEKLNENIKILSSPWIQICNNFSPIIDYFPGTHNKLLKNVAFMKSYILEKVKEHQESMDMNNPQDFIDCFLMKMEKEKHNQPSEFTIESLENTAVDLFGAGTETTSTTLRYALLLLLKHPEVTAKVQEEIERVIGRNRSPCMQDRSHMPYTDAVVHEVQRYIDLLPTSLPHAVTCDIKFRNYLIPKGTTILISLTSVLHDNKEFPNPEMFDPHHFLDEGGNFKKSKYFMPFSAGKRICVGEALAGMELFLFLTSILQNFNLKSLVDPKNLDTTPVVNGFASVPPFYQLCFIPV
Cytochrome P450 2D6 (Homo sapiens), sequence (P10635 whole entry, looked up): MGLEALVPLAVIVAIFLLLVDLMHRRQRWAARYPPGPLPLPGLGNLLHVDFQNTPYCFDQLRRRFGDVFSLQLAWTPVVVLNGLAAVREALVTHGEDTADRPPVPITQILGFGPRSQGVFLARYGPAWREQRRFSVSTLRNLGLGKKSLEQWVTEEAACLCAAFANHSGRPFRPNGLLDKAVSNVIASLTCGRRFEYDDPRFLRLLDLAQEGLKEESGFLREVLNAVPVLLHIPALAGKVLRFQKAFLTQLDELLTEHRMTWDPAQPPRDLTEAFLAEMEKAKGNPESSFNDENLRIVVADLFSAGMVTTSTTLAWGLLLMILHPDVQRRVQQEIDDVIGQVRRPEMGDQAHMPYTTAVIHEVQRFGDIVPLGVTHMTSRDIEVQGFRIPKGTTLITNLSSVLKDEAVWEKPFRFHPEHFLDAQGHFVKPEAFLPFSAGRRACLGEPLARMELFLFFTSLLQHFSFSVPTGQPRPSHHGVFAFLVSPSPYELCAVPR
Nuclear receptor subfamily 1 group I member 2 (Homo sapiens), sequence (O75469 whole entry, looked up): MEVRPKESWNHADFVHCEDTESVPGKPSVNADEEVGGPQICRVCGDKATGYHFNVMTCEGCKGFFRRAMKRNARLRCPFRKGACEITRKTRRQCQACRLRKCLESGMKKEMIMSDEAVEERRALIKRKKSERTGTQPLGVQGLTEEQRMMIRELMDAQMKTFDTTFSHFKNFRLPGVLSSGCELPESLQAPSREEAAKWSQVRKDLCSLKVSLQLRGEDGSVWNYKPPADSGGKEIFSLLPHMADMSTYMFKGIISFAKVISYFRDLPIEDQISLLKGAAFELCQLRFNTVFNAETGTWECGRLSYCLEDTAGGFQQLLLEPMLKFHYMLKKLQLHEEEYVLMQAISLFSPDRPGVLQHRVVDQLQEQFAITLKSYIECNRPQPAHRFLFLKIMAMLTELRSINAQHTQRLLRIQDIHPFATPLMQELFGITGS
Cytochrome P450 3A4 (Homo sapiens), sequence (P08684 whole entry, looked up): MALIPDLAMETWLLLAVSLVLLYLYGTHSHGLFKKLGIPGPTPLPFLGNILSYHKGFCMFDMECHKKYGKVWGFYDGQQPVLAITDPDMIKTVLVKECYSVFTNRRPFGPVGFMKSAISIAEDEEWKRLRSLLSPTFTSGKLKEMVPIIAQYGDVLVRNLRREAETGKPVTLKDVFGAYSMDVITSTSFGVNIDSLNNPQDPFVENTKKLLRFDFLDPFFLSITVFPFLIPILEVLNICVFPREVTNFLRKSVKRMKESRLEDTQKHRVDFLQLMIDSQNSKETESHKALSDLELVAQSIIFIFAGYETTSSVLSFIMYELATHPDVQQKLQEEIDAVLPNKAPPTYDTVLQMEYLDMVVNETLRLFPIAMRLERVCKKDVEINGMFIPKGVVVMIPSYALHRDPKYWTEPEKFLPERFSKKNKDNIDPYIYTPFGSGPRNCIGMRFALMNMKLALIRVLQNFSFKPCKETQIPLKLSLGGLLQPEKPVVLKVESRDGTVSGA
Acetylcholinesterase (Homo sapiens), sequence (P22303 whole entry, looked up): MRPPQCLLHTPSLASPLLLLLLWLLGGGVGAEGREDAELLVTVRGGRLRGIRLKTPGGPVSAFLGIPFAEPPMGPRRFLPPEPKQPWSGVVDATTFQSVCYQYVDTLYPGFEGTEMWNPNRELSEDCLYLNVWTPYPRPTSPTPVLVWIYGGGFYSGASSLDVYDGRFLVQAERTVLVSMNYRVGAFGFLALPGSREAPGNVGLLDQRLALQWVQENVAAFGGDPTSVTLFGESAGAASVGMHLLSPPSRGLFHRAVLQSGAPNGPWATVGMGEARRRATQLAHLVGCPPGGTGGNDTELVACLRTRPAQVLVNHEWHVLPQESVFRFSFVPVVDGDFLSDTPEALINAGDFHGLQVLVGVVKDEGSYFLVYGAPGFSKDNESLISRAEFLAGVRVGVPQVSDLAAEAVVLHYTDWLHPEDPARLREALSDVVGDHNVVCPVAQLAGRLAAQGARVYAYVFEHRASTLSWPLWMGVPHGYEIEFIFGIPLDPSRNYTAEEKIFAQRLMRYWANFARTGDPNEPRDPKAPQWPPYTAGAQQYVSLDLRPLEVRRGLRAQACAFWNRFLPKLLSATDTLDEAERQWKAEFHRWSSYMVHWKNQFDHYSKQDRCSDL
Voltage-gated inwardly rectifying potassium channel KCNH2 (Homo sapiens), sequence (Q12809 whole entry, looked up): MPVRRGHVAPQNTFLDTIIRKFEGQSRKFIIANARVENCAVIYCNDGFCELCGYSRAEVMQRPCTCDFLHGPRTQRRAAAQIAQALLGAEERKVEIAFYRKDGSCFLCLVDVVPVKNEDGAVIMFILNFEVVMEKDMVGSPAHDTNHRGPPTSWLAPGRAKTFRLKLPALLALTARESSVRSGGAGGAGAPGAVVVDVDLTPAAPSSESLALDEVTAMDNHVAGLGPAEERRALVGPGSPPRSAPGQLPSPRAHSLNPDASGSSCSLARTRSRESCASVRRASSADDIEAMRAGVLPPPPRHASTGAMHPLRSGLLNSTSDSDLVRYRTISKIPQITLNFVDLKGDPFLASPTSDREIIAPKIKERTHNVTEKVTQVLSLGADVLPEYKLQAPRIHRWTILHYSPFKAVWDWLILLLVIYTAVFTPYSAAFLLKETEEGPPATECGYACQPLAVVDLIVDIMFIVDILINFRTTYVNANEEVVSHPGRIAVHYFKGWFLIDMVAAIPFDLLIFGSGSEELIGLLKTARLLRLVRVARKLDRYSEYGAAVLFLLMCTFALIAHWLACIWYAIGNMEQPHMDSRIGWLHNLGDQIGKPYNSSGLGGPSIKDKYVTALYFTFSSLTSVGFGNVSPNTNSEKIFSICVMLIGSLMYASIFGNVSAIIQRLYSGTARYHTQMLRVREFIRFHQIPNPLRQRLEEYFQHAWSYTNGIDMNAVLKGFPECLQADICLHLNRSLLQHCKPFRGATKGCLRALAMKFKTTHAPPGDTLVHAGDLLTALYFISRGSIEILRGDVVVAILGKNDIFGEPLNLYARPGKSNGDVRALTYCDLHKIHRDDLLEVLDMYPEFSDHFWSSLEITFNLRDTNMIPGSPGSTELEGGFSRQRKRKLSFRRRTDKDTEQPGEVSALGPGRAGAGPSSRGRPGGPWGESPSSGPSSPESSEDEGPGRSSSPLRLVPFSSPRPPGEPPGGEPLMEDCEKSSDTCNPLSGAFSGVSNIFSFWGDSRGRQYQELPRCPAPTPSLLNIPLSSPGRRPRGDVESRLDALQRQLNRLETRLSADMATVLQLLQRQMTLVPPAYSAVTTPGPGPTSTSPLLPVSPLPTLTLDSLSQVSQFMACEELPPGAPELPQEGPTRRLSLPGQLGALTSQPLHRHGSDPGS
Thyrotropin-releasing hormone receptor (Homo sapiens), sequence (P34981 whole entry, looked up): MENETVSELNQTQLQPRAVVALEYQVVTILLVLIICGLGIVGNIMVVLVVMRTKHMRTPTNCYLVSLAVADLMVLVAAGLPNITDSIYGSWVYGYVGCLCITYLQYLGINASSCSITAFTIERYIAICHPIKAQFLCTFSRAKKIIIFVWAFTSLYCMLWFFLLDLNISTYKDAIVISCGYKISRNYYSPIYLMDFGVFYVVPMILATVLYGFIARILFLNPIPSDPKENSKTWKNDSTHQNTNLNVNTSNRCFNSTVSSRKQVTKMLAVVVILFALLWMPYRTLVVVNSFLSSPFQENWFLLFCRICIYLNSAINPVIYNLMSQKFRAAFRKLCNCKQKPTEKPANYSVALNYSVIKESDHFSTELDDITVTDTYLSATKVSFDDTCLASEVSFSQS

For the molecule `O=C(O)COc1ccc(Cl)cc1`, the Potency result in test [1], in test [2], in test [3], in test [4], in [5] and in [6] was “inactive” in each case. Besides, the Potency result in test [7], in test [8], in test [9], in test [10], in test [11] and in test [12] was “inactive” each time. The Potency entry in test [13], in test [14] and in [15] was “inactive” each time.
With `C=CCCl`, the Potency entry in [1], in test [2], in [3], in [16], in test [5] and in test [6] was “inactive” each time. For the same molecule, the Potency result in [7], in test [8], in test [9], in test [10], in [11] and in test [12] was “inactive” each time. In addition, the Potency result in test [13], in [14] and in test [15] was “inactive” throughout.
In the case of `O=C=Nc1ccc(Cl)cc1`, the Potency result in [1], in [2], in test [3], in test [16], in test [5] and in test [7] was “inactive” in each case. The Potency entry in test [8], in [9], in test [10], in test [11], in test [14] and in test [15] was “inactive” in each case. For the same molecule, the Potency was 1.54 µM (active) in test [6], 2 µM (active) in test [12] and 7.96 µM (active) in test [13].
On to `CC(C)(OO)c1ccccc1`, for which the Potency result in test [1], in [2], in test [3], in test [16], in [5] and in test [6] was “inactive” each time. The Potency entry in [7], in [8], in test [9], in test [11] and in test [14] was “inactive” in each case. Besides, the values for the Potency in test [12], in [13] and in test [17] were 35.6 µM (active), 39.9 µM (active) and 25.2 µM (active), respectively.
On to `C=CC(=O)NCNC(=O)C=C`, for which the Potency entry in [1], in test [2], in [3], in test [4], in test [5] and in [7] was “inactive” throughout. For the same molecule, the Potency result in test [8], in test [9], in [10], in test [12] and in test [15] was “inactive” each time. For the same molecule, the Potency in [6] was 30.6 µM (active); in test [11], 3.56 µM (active); in test [17] it was 46.5 µM (active).
For the molecule `O=C(C(Cl)(Cl)Cl)C(Cl)(Cl)Cl`, the Potency result in [1], in test [2], in test [3], in test [4], in test [5] and in test [6] was “inactive” each time. Moreover, the Potency entry in test [7], in [8], in test [9], in test [10], in test [12] and in test [13] was “inactive” each time. For the same molecule, the Potency result in test [14] and in [15] was “inactive” throughout. Besides, in [11], the Potency was 36.3 µM (active).
For the molecule `C=CC(=O)OCC(C)O` (stereo not drawn), the Potency result in test [1], in test [2], in [3], in test [4], in [5] and in test [6] was “inactive” throughout. Also, the Potency result in test [7], in test [8], in test [9], in [10], in test [11] and in [12] was “inactive” in each case. Further, the Potency entry in [13] and in test [15] was “inactive” throughout.
For the molecule `CC(C)(C)C(O)C(Oc1ccc(Cl)cc1)n1cncn1` (stereo not drawn), the Potency result in [1], in test [2], in [3], in [16], in [5] and in test [7] was “inactive” throughout. The Potency entry in [8] and in [9] was “inactive” each time. Moreover, the Potency in test [6] is 4.33 µM (active); in [12], 0.796 µM (active); in [13], 33.6 µM (active).
